# DRD3 agonist – qHTS of D3 Dopamine Receptor Agonist: qHTS. D(3) dopamine receptor (Homo sapiens), P35462. D3R DiscoveRx beta-arrestin cells, luminescence, 90 min. max activation, %. 410,000 compounds, 0.58% hits. AID 652048, 2013; in the data active means max activation above about 30%; further: 0% is about no effect
# Target sequence (P35462 whole entry, looked up): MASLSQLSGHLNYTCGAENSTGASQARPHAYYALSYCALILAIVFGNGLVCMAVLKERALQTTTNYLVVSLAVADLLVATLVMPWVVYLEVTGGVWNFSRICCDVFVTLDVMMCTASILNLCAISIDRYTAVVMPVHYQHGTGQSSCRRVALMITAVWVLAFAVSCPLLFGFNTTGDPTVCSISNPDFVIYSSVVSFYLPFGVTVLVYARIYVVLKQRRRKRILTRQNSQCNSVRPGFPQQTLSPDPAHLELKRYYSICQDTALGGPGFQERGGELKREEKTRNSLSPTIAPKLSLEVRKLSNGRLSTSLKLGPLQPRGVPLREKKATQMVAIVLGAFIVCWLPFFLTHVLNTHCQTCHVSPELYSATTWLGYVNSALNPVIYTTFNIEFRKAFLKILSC
#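 Agonist-mode cell screen: cells plated at 1500/well and incubated overnight at 37 °C, then exposed to library compounds for 90 min at 37 °C. Detection reagent was added for 30–60 min at room temperature, and luminescence was read.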
# RGS4 inh – Inhibitors of Regulator of G Protein Signaling (RGS) 4: qHTS; Regulator of G-protein signaling 4 (Homo sapiens), P49798; Transcreener GDP fluorescence polarization, RGS4-accelerated GTP hydrolysis; Potency, µM (series often up to 114 µM), for inactives: top-dose activity change, negative = inhibition, actives largely listed as inhibitors; 390,000 compounds, 0.039% hits; active means well fitted inhibition curve with a large enough effect; inconclusive means small, poorly fitted or top-dose-only effect; inactive means no such curve, though single readings can be large or run the other way; further: potency means the concentration at half of the fitted maximal effect; on the % scale 0 is the no-effect control and ±100 the full control effect; nearly all actives have a fitted effect of over 75% in size
# Target sequence (P49798 whole entry, looked up): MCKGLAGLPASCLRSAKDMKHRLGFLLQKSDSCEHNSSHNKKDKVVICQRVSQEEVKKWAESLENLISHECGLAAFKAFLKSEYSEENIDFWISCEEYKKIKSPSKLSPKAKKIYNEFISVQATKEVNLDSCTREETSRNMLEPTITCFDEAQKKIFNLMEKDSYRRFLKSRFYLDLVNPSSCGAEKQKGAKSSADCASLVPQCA
#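 MLSMR compounds (23 nl, pin-transferred) preincubated 10 min at room temperature with a 500nM (2x) first reagent, then RGS4 at 900nM (2x) plus Transcreener GDP mix added; fluorescence polarization (620/688 nm) read before and after 90 min at 30 °C.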
# uPA generation – qHTS for Inhibitors of Cell Surface uPA Generation; cell surface uPA generation assay, qHTS; Potency, µM (titrated, usually from 38.3 µM), inactives show at the top dose activity change, negative = inhibition, hits mostly inhibitors; 330,000 compounds, 0.31% hits; active means well fitted inhibition curve with a large enough effect; inconclusive means small, poorly fitted or top-dose-only effect; inactive means no such curve, though single readings can be large or run the other way; tested in mouse RAW 264.7 cells; further: potency means the concentration at half of the fitted maximal effect; on the % scale 0 is the no-effect control and ±100 the full control effect; nearly all actives have a fitted effect of over 55% in size
# D3 antag – qHTS of D3 Dopamine Receptor Antagonist: qHTS | 360,000 compounds, 2.5% hits | max response, negative = inhibition, % | D(3) dopamine receptor (Homo sapiens), P35462 | D3R cells, DiscoveRx beta-arrestin luminescence, antagonist mode; stronger effect = lower value; in the data active means max response below about -50%; inconclusive means no clear call, values can overlap the other calls; further: on the % scale 0 is the no-effect control and ±100 the full control effect
#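 Cells plated overnight at 1500 cells/well, then exposed to library compounds with dopamine controls for 90 minutes at 37 degrees C. DiscoveRx reagent added for 30–60 minutes at room temperature; luminescence read, quantitative HTS format.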
# An asterisk follows results filed as active; i = inactive; ? = inconclusive; nt = not tested or not shown; ! = a repeat was not active. An excerpt weighted towards active compounds, which were near 3.1% of everything screened.
SMILES,DRD3 agonist,RGS4 inh,uPA generation,D3 antag
Cc1ccc(CNC(=O)C2CCCN(S(=O)(=O)c3cn(C)cn3)C2)cc1 (configuration not stated),9.6,3.0%,nt,nt
CCC(CN)CC(C)CCNCC(O)CNCC(C)CC(CC)CN (configuration not stated),-5.9,nt,nt,nt
Cc1cc(C)c(-c2n[nH]c3c2C(c2ccccc2F)N(Cc2ccco2)C3=O)c(O)c1 (configuration not stated),6.0,-18.9%,nt,nt
C=C[C@@]1(C)CC(=O)[C@]2(O)[C@@]3(C)[C@@H](O)CCC(C)(C)[C@@H]3[C@H](O)[C@H](OC(C)=O)[C@@]2(C)O1,35.7*!,-5.1%,-9.0%,102.2
Cc1ccc2oc(=O)c3cnn(CC(=O)Nc4ccc(Br)cc4C)c3c2c1,0.7,-19.8%,nt,nt
CCCOc1ccc(CN(C(=O)c2nc(SC(C)C)ncc2Cl)C2CCS(=O)(=O)C2)cc1 (configuration not stated),-4.1,25.7%,nt,nt
CCN1c2ccccc2-c2nc(SCC(=O)NCc3ccccc3)ncc2S1(=O)=O,-13.0,-33.3%,nt,nt
Cc1ccc(N(CC(O)CN2CCCCC2)S(=O)(=O)c2ccc(C)cc2)cc1 (configuration not stated),-18.3,14.6%,-5.3%,-51.6*
CCN(c1ccccc1)S(=O)(=O)c1cccc(C(=O)NCC(c2ccc(OC)cc2)N2CCCCC2)c1 (configuration not stated),-4.6,nt,nt,-121.6*
OCc1ccccc1-c1cnc2cccnn12,-0.3,nt,nt,?
NC(=O)CSc1ccc2nnc(-c3ccncc3)n2n1,nt,-11.5%,nt,nt
Cc1ccc(NC(=O)N(CCCN2CCOCC2)Cc2cccs2)cc1C,-10.5,20.4%,-1.7%,-68.3*
CC(O)CNCCOc1ccccc1OCc1ccccc1 (configuration not stated),-15.1,43.2%,-8.2%,-79.7*
CC1(C)[C@@H](O)CC[C@]2(C)C3C(O)C=C4[C@H]5C[C@@](C)(CO)CC[C@]5(C)CC[C@]4(C)[C@]3(C)CC[C@@H]12 (some centres not stated),65.2*,-14.3%,2.2%,53.4
CCCCCCCCCCCCCCCC(=O)OC(CC(=O)O)C[N+](C)(C)C (configuration not stated),-22.9,18.9µM*!,?,-25.8
COc1cc(/C=N/N2CCN(Cc3ccc(Cl)cc3)CC2)cc(Br)c1O,-1.5,-20.2%,-10.3%,-13.9
CCCN(CCC)c1nc(-c2ccccn2)nc2ccccc12,-8.8,-0.3%,-17.9%,?
COc1cccc(CNC(=O)CSc2ncc3c(n2)-c2cc(Cl)ccc2N(C)S3(=O)=O)c1,-10.5,3.6%,nt,nt
OC(COCc1cccs1)CN1CCN(c2cccc(C(F)(F)F)c2)CC1 (configuration not stated),-5.4,-19.5%,4.7%,-54.8*
O=C(Nc1ccccn1)c1ccc([N+](=O)[O-])o1,-3.1,18.8%,7.08µM*,-0.7
CCOC(=O)c1cnc2c(C)c(Cl)ccc2c1Nc1ccc(N2CCOCC2)cc1,0.5,-17.7%,nt,nt
COc1ccc2c(c1)CCc1c(C(=O)NC3CCCCC3)noc1-2,34.8*,2.5%,nt,27.8
Cn1c(-c2ccc(F)c(F)c2)cc2onc(-c3ccccc3)c2c1=O,35.3*,-5.1%,-27.1%,19.9
O=C1c2cc(S(=O)(=O)N3CCOCC3)ccc2-c2ccc(S(=O)(=O)N3CCOCC3)cc21,nt,2.8%,nt,nt
COc1ccccc1N1CCN(CCCN2C(=O)C3CCCN3C2=O)CC1 (configuration not stated),-12.7,-18.9%,18.6%,-82.9*
SMILES,DRD3 agonist,RGS4 inh,uPA generation,D3 antag
COc1ccc(OC)c(C(=O)CSc2ncc3c(n2)-c2ccccc2N(Cc2ccccc2C)S3(=O)=O)c1,1.7,-9.9%,nt,nt
CCCCCCCCCCCCCCCCCCOC[C@H](COP(=O)([O-])OCC[N+](C)(C)C)OC(C)=O,nt,i,nt,nt
CC1CCN(CCCNC(=O)c2ccc(CSCc3cccc(Cl)c3)o2)CC1,-60.3,-1.3%,nt,-62.0*
COc1ccc(C2=Nc3ccc(Br)cc3C(c3ccccc3)N2CC(=O)NN)cc1 (configuration not stated),-15.8,3.7%,0.1%,-92.8*
COc1ccc(-c2csc(N3CCN(c4cc(C)nc5ccccc45)CC3)n2)cc1OC,31.6*,-6.9%,-6.6%,76.3
CCC(=O)N1CCc2cc(S(=O)(=O)NCCC(=O)Nc3ccc(OC)c(Cl)c3)ccc21,3.6,-17.8%,nt,nt
CC(C)c1ccc(NC(=O)Nc2nc(C(N)C3CCCCC3)cs2)cc1 (configuration not stated),-6.6,nt,nt,10.9
O=[N+]([O-])c1cc(Cc2ccccc2)cc(C=Nc2ccc(N3CCOCC3)cc2)c1O,-5.0,?,5.7%,-66.6*
O=S(=O)(Nc1nc2ccccc2[nH]1)c1ccccc1,0.5,13.1%,2.5%,-55.1*
O=S(=O)(Nc1cccc2cccnc12)c1ccccc1,-22.6,-3.0%,-4.4%,-70.6*
COc1cccc(NS(=O)(=O)c2ccc(S(=O)(=O)N3CCCC3)cc2)c1,-0.3,-20.9%,8.0%,3.7
Cc1cc(Cl)c2ccc3ccccc3c2n1,-2.7,-7.7%,3.7%,0.4
CC1CCc2c(nc3nc[nH]n3c2=O)C1 (configuration not stated),3.3,17.2%,-1.0%,-53.1*
CC12CCC(C1)C(C)(C)C2=O (configuration not stated),-4.7,nt,nt,nt
CCOc1cc(CN2CCN(C(=O)c3ccco3)CC2)ccc1OC,43.7*,16.8%,-1.4%,?
O=C(O)c1cccc(N2C(=O)/C(=C/c3ccc(SCc4ccc(Cl)cc4)o3)SC2=S)c1,-15.4,-42.1%,7.9%,-59.2*
COCCN(C(=O)COC(=O)c1cnc(C)cn1)c1c(N)n(Cc2ccccc2)c(=O)[nH]c1=O,-12.9,1.5%,1.7%,-77.1*
O=C(c1ccc2c(=O)n(CCc3ccccc3)c(=O)[nH]c2c1)N1CCN(C(=O)c2ccco2)CC1,nt,-19.8%,nt,nt
O=C(CSc1nnc(NC2CC2)s1)Nc1ccc(N2CCOCC2)cc1,-4.0,15.6%,?,1.2
COc1ccc(S(=O)(=O)N2CCN(CCCOc3ccc(F)cc3)CC2)cc1OC,-14.0,13.1%,-3.7%,-12.4
CC1=CC(=O)C=C(C)C1=NOC(=O)c1cccc([N+](=O)[O-])c1,8.0,1.0%,-9.3%,-82.5*
Cn1cc(C(=O)c2ccccc2)cc1-c1nc2ccccc2n1C,1.4,-2.3%,4.3%,23.6
Cc1ccc2c(c1)cc(C(=O)NCc1ccc(F)cc1)n2C,11.1,14.1%,nt,nt
Cc1ccc(S(=O)(=O)N[C@@H](Cc2ccccc2)C(=O)CCl)cc1,-62.8,7.52µM*,5.01µM*,-10.2
Cc1nnc(N2C(=O)C(O)=C(C(=O)c3ccco3)C2c2ccc(C(C)(C)C)cc2)s1 (configuration not stated),-18.4,-12.0%,-1.7%,-83.1*
COc1ccccc1CNC(=O)CSc1nc(=O)[nH]c2c1CCCC2,1.0,5.8%,nt,nt
Cc1cccc(OCCCOc2cccc3cccnc23)c1C,4.9,-2.9%,12.5%,-54.0*
Cn1c(Sc2ccc(C(=O)O)cc2[N+](=O)[O-])nnc1-c1ccccc1,-16.1,?,3.0%,-2.0
